Compounds without any hit were thinned out: in the full panel of roughly 79,000, 15% have a hit. Values without a mark were called inactive. The source made the active and inactive calls. No stated cut-off is given here; in the data, active means growth inhibition above about 70%; inactive means the rest.

Among the data in PubChem BioAssay (NCI) are growth inhibition values, retold here.

Test [1] can be described thus: NCI Yeast Anticancer Drug Screen. Data for the rad50 strain (AID 155).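 Further: 0% = growth of vehicle-only cultures of the same strain.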 The note with it: S. cerevisiae rad50 strain growth inhibition, active compounds read high. An outline of the steps: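 Readout: growth inhibition relative to vehicle-treated cultures. Compound exposure was carried out in a genetically defined yeast strain deficient in DNA damage repair.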
Test [2] can be described thus: NCI Yeast Anticancer Drug Screen. Data for the mec2-1 strain (AID 157). To be noted: S. cerevisiae mec2-1 strain, active compounds read high. In outline: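 Readout is yeast growth inhibition, normalised to vehicle-treated controls, in the mec2-1 strain exposed to compound.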
A short description of test [3]: NCI Yeast Anticancer Drug Screen. Data for the sgs1 mgt1 strain (AID 161).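 Further: 0% = growth of cultures given vehicle only.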 The note with it: S. cerevisiae sgs1 mgt1 strain, active compounds read high. An outline of the steps: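 Yeast cells carrying a defined DNA-repair defect were exposed to test compounds. Growth inhibition was measured relative to vehicle-treated controls.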
A short description of test [4]: NCI Yeast Anticancer Drug Screen. Data for the cln2 rad14 strain (AID 165).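 Further: 0% = growth equal to vehicle treated cultures.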 The note with it: S. cerevisiae cln2 rad14 strain, active compounds read high. An outline of the steps: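 Relative to vehicle controls, growth inhibition of compound-treated cln2 rad14 yeast was recorded.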
A short description of test [5]: NCI Yeast Anticancer Drug Screen. Data for the bub3 strain (AID 167). To be noted: S. cerevisiae bub3 mutant strain, active compounds read high. In outline:
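Readout: yeast growth inhibition, expressed relative to vehicle-only wells. The test organism is a mutant strain from a panel with lesions in DNA repair or checkpoint genes.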

Test [6] is described as follows: NCI Yeast Anticancer Drug Screen. Data for the mlh1 rad18 strain (AID 175). The note with it: S. cerevisiae mlh1 rad18 strain growth inhibition, active compounds read high. In outline: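 Test agents were incubated with a yeast strain of defined genotype (DNA damage repair defect). Inhibition of growth was derived by comparison with vehicle-exposed cultures.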
[7] abbreviates: at 5.0 µM (retest, dose inferred, filed as 0.5).
[8] abbreviates: at 50.0 µM (retest, dose inferred, filed as 5.0).

As to `CCC1([N+](=O)[O-])COC(c2ccc3c(c2)OCO3)OC1` (stereo not given), the growth inhibition in test [1] (setting [7]) is -9%; in test [1] (setting [8]) it was -11%; in test [1] (at 50.0 µM), -1.7%; in test [2] (setting [7]) it was -14%; in test [2] (setting [8]), -1%; in test [2] (at 50.0 µM), -3.15%. Also, the growth inhibition in test [3] (setting [7]) is -1%; in test [3] (setting [8]), -47%; in test [3] (at 50.0 µM) it was 11.7%; in test [4] (setting [7]), 10%; in test [4] (setting [8]), 21%; in test [4] (at 50.0 µM) it was -1.9%. Further, the growth inhibition in test [5] (setting [7]) was 14%; in test [5] (setting [8]), -23%; in test [5] (at 50.0 µM), 3.35%; in test [6] (setting [7]), -18%; in test [6] (setting [8]), -6%; in test [6] (at 50.0 µM), 4.45%.

As to `O=Cc1c(O)ccc2ccccc12`, the growth inhibition in test [1] (setting [7]) was 12%; in test [1] (setting [8]) it was 99% (active); in test [1] (at 50.0 µM) it was 99.2% (active); in test [2] (setting [7]) it was 8%; in test [2] (setting [8]), 98% (active); in test [2] (at 50.0 µM), 99.4% (active). In addition, the growth inhibition in test [3] (setting [7]) is 11%; in test [3] (setting [8]), 99% (active); in test [3] (at 50.0 µM), 99.2% (active); in test [4] (setting [7]) it was 6%; in test [4] (setting [8]) it was 99% (active); in test [4] (at 50.0 µM) it was 99% (active). Also, the growth inhibition in test [5] (setting [7]) was 2%; in test [5] (setting [8]), 98% (active); in test [5] (at 50.0 µM), 99.5% (active); in test [6] (setting [7]), 17%; in test [6] (setting [8]), 98% (active); in test [6] (at 50.0 µM), 99.2% (active).

In the case of `CC1CCN(C(=S)NNC(C)c2cc3ccccc3cn2)CC1` (stereo not given), the growth inhibition was 45% in test [1] (setting [7]); 97% (active) in test [1] (setting [8]); 82.5% (active) in test [1] (at 50.0 µM); 60% in test [2] (setting [7]); 98% (active) in test [2] (setting [8]); 75.7% (active) in test [2] (at 50.0 µM). Besides, the growth inhibition in test [3] (setting [7]) is 80% (active); in test [3] (setting [8]) it was 97% (active); in test [3] (at 50.0 µM), 88.6% (active); in test [4] (setting [7]), 82% (active); in test [4] (setting [8]), 97% (active); in test [4] (at 50.0 µM) it was 84.9% (active). For the same compound, the growth inhibition was 71% (active) in test [5] (setting [7]); 97% (active) in test [5] (setting [8]); 85.8% (active) in test [5] (at 50.0 µM); 50% in test [6] (setting [7]); 96% (active) in test [6] (setting [8]); 86.8% (active) in test [6] (at 50.0 µM).

For `CC(C)N(C(=O)C12C3C4C1C1C2C3C41I)C(C)C` (stereo not given), the growth inhibition in test [1] (setting [7]) is 16%; in test [1] (setting [8]), -6%; in test [1] (at 50.0 µM), 57.5%; in test [2] (setting [7]), -28%; in test [2] (setting [8]), 19%; in test [2] (at 50.0 µM), 67.4%. The growth inhibition was 44% in test [3] (setting [7]); 27% in test [3] (setting [8]); 68.5% in test [3] (at 50.0 µM); 3% in test [4] (setting [7]); 28% in test [4] (setting [8]); 42.7% in test [4] (at 50.0 µM). Moreover, the growth inhibition in test [5] (setting [7]) was -38%; in test [5] (setting [8]), -11%; in test [5] (at 50.0 µM), 61%; in test [6] (setting [7]), -34%; in test [6] (setting [8]) it was 20%; in test [6] (at 50.0 µM), 73.5% (active).

As to `O=C(O)/C=C/C(=O)Nc1cc2c(cc1Br)-c1ccccc1C2Br` (stereo not given), the growth inhibition in test [1] (setting [7]) was 8%; in test [1] (setting [8]), 77% (active); in test [1] (at 50.0 µM), 9.15%; in test [2] (setting [7]), 1%; in test [2] (setting [8]), 38%; in test [2] (at 50.0 µM) it was 40.9%. Besides, the growth inhibition in test [3] (setting [7]) is 3%; in test [3] (setting [8]), 69%; in test [3] (at 50.0 µM) it was 7.45%; in test [4] (setting [7]), -1%; in test [4] (setting [8]), 27%; in test [4] (at 50.0 µM), 38.1%. The growth inhibition is -12% in test [5] (setting [7]); 71% (active) in test [5] (setting [8]); -3.8% in test [5] (at 50.0 µM); 4% in test [6] (setting [7]); 81% (active) in test [6] (setting [8]); 11.2% in test [6] (at 50.0 µM).

On to `CCC(C)(C)C(=O)OCC(=O)c1ccc(-c2ccccc2)cc1`, for which the growth inhibition in test [1] (setting [7]) was -15%; in test [1] (setting [8]), -17%; in test [1] (at 50.0 µM), -5.8%; in test [2] (setting [7]), 5%; in test [2] (setting [8]), -4%; in test [2] (at 50.0 µM) it was 8.25%. The growth inhibition was 2% in test [3] (setting [7]); -3% in test [3] (setting [8]); -7.4% in test [3] (at 50.0 µM); 33% in test [4] (setting [7]); -57% in test [4] (setting [8]); -3.35% in test [4] (at 50.0 µM). The growth inhibition in test [5] (setting [7]) was 29%; in test [5] (setting [8]), 25%; in test [5] (at 50.0 µM), 62.2%; in test [6] (setting [7]) it was -11%; in test [6] (setting [8]) it was -4%; in test [6] (at 50.0 µM), 12.8%.

As for `Nc1nnc(CCC(=O)Nc2ccccc2Cl)o1`, the growth inhibition in test [1] (setting [7]) is -2%; in test [1] (setting [8]), -5%; in test [1] (at 50.0 µM), -1.3%; in test [2] (setting [7]), 0%; in test [2] (setting [8]), 4%; in test [2] (at 50.0 µM), 79.5% (active). Also, the growth inhibition in test [3] (setting [7]) is -6%; in test [3] (setting [8]), -2%; in test [3] (at 50.0 µM) it was 98.5% (active); in test [4] (setting [7]), 7%; in test [4] (setting [8]) it was 9%; in test [4] (at 50.0 µM) it was 98.2% (active). The growth inhibition in test [5] (setting [7]) was 1%; in test [5] (setting [8]) it was 2%; in test [5] (at 50.0 µM) it was 98.8% (active); in test [6] (setting [7]) it was -5%; in test [6] (setting [8]), 2%; in test [6] (at 50.0 µM) it was 98.5% (active).

Consider `CC(=O)c1sc2c(c1O)c(=O)n(-c1ccccc1)c(=S)n2-c1ccccc1`, for which the growth inhibition in test [1] (setting [7]) is -4%; in test [1] (setting [8]), 75% (active); in test [1] (at 50.0 µM) it was 68.3%; in test [2] (setting [7]), 19%; in test [2] (setting [8]) it was 83% (active); in test [2] (at 50.0 µM), 67.4%. The growth inhibition in test [3] (setting [7]) is 10%; in test [3] (setting [8]) it was 88% (active); in test [3] (at 50.0 µM), 75.5% (active); in test [4] (setting [7]), 16%; in test [4] (setting [8]) it was 95% (active); in test [4] (at 50.0 µM), 80% (active). For the same compound, the growth inhibition in test [5] (setting [7]) is 25%; in test [5] (setting [8]), 94% (active); in test [5] (at 50.0 µM) it was 58.4%; in test [6] (setting [7]) it was -11%; in test [6] (setting [8]), 87% (active); in test [6] (at 50.0 µM), 29.9%.

Turning to `O=C1O/C(=C2\OC(=O)c3ccccc32)c2ccccc21`, the growth inhibition in test [1] (setting [7]) is 9%; in test [1] (setting [8]) it was 22%; in test [1] (at 50.0 µM) it was -13.4%; in test [2] (setting [7]), 0%; in test [2] (setting [8]), 0%; in test [2] (at 50.0 µM) it was 7.55%. The growth inhibition was 4% in test [3] (setting [7]); 1% in test [3] (setting [8]); -28.3% in test [3] (at 50.0 µM); 1% in test [4] (setting [7]); 3% in test [4] (setting [8]); 47.8% in test [4] (at 50.0 µM). In addition, the growth inhibition in test [5] (setting [7]) was 1%; in test [5] (setting [8]) it was 2%; in test [5] (at 50.0 µM), 5.25%; in test [6] (setting [7]) it was 16%; in test [6] (setting [8]), -1%; in test [6] (at 50.0 µM), -18.1%.

Regarding `N#Cc1c(Cl)nnc(-c2ccccc2)c1-c1ccccc1`, the growth inhibition in test [1] (setting [7]) was 6%; in test [1] (setting [8]), 81% (active); in test [1] (at 50.0 µM), 89.3% (active); in test [2] (setting [7]) it was 8%; in test [2] (setting [8]) it was 84% (active); in test [2] (at 50.0 µM), 92.2% (active). The growth inhibition in test [3] (setting [7]) was -8%; in test [3] (setting [8]), 83% (active); in test [3] (at 50.0 µM) it was 92.8% (active); in test [4] (setting [7]), -1%; in test [4] (setting [8]) it was 66%; in test [4] (at 50.0 µM), 93.8% (active). Moreover, the growth inhibition in test [5] (setting [7]) was 1%; in test [5] (setting [8]) it was 91% (active); in test [5] (at 50.0 µM) it was 93.5% (active); in test [6] (setting [7]) it was 4%; in test [6] (setting [8]), 91% (active); in test [6] (at 50.0 µM), 93.6% (active).
